Screens from PubChem BioAssay.
Shown are actives, neighbours in structure and some others; about 11% of the full set was active somewhere.
NPR1 antag: blocks ANP-stimulated signaling of human Npr1 receptor; P16066; AID 1347048; Potency, µM (titrated, usually from 46.3 µM), for the others: top-dose activity change, negative = inhibition, actives largely listed as inhibitors; 1.6% of 76,000 active; HEK293 hNpr1 GloSensor cGMP, ANP-stimulated luminescence; calls by dose curve; also: nearly all actives have a fitted effect of over 60% in size
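HEK293 cells stably expressing human Npr1 and cGMP GloSensor pGS-40F, loaded 2 h with 2% GloSensor reagent, given compound 30 min at room temperature. Luminescence read before and 20 min after 0.1 nM hNppA.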
FLuc inh: inhibitors of firefly (Photinus pyralis) luciferase. purified P. pyralis luciferase, luminescence, biochemical. 2.5% of 76,000 active. AID 1347043. Potency, µM (series often up to 115 µM), most hits filed as inhibitors; also: nearly all actives have a fitted effect of over 65% in size
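Biochemical qHTS: compound (6-point titration) added to 10uM D-luciferin plus 10uM ATP in Tris acetate pH 7.5 buffer with Mg, Tween-20 and BSA, then purified enzyme at 10nM; light output imaged.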
HEK293 tox: HEK 293 cell cytotoxicity; 6.6% of 94,000 active; AID 1345083; Potency, µM (titrated, usually from 115 µM), without a hit: at the highest dose activity change, negative = cytotoxicity, hits mostly inhibitors; HEK 293 viability, ATP luminescence (CellTiter-Glo), 48-72 h; also: nearly all actives have a fitted effect of over 60% in size
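Viability of HEK 293 cells, plated at 250 cells/well, was judged by cellular ATP after compound treatment for 48 or 72 hr. Luminescence was imaged 10 min after CellTiter-Glo addition at room temperature.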
NIH3T3 tox: NIH 3T3 cell cytotoxicity | AID 1345082 | Potency, µM (titrated, usually from 96.7 µM), for the others: top-dose activity change, negative = cytotoxicity, hits mostly inhibitors | NIH 3T3 viability, CellTiter-Glo ATP luminescence, 48-72 h | 4.3% of 94,000 active; also: nearly all actives have a fitted effect of over 55% in size
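ATP-dependent luminescence (CellTiter-Glo) served as the viability signal for NIH 3T3 cells treated with compound for 48 or 72 hr at 37 °C.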
The depositor's hits bear a star; i = inactive; ? = inconclusive; / = not tested or not shown; [ ] = remark or other dose. Unless noted, calls follow the shape of the dose curve; as a rule, active = well fitted curve in the direction sought with a large enough effect; inconclusive = small, poorly fitted or top-dose-only effect, or another doubt; inactive = no such curve, though single readings can be large; an effect the other way counts as inactive or inconclusive. % is scaled to controls: 0 for no effect and ±100 for the full control effect; potency is read from the fitted curve at half-maximal effect.

SMILES | NPR1 antag | FLuc inh | HEK293 tox | NIH3T3 tox
COc1ccc2nc(C[C@@H]3C[C@@H](C(C)C)[C@H](CN(Cc4ccccc4F)Cc4ccccc4F)C=C3C)[nH]c2c1 | 1% | i | ? | 14µM*
Cc1ccc(C2Cn3nnc(-c4nc(-c5cccnc5)no4)c3CO2)c(C)c1 (stereo not given) | -6% | i | ? | 16µM*
CC1=C[C@@H](CNC(C)C)[C@H](C(C)C)C[C@H]1Cc1nnc(C(C)(C)C)o1 | -3%[70.6 µM] | i | -1%[172 µM] | -5%[138 µM]
COc1ccc(Cn2c(=O)c(C(=O)N3CCN(C(=O)Cc4ccc(F)cc4)CC3)nc3cccnc32)cc1 | / | / | ? | -23%
CCN(C1CCOCC1)C1CN(C(=O)c2ccccn2)C1 | 3% | i | -6% | i
O=C(NC1CC1)C1CCCN(c2nccc(Nc3ccccc3F)n2)C1 (stereo not given) | / | / | ? | 89µM*
COC(=O)c1cccc(NC(=O)C2CCc3sc(C(=O)N(C)C)cc3C2)c1 (stereo not given) | -5% | i | 45µM* | ?
Cc1noc2c(NCCCn3ccnc3)cc(-c3ccccn3)nc12 | 1%[70.6 µM] | i | -23%[172 µM] | 25µM*
Cc1ccc(NC(=O)N2C[C@@H](F)C[C@H]2C(=O)N2CCc3ccccc3C2)cc1Cl | -13% | i | 28µM* | ?
Nc1cccn2nc(-c3cccnc3)nc12 | -6% | ? | i | -14%
CC(=O)NC1(C)CCN(Cc2cccc(-c3ccc(N4CCOCC4)cc3)c2)C1 (stereo not given) | 4µM* | 5.6µM* | ? | -24%[138 µM]
COc1ccc(-c2noc(-c3nc(Cc4cccc(F)c4)no3)n2)cc1 | -10% | i | 1% | -9%
CCC(CC)C(=O)N1CC(C(=O)NCCc2ccncc2)C2(CCOCC2)C1 (stereo not given) | -3% | i | -14% | -7%
O=C(CN1CC(=O)NC1=O)NCc1ccc2[nH]c3c(c2c1)CCCCCC3 | 3% | i | -23% | -10%
COc1ccc(F)cc1-c1ccc(CN2CCC(N[S+](=O)([O-])c3ccc(C)cc3)C2)cc1 (stereo not given) | / | / | 32µM* | 28µM*
CC(C)NC(=O)C[C@@H]1c2nc(NC(=O)c3ccc(C(C)(C)C)cc3)sc2C[C@@H]2[C@](C)(CO)[C@H](O)CC[C@]21C | 5% | ? | 40µM* | 50µM*
Cc1cc(Cl)ccc1OCC(=O)N1CCC(c2n[nH]c(=O)n2-c2ccccc2)CC1 | 8% | i | ? | 40µM*
CNC(=O)C1CCN(Cc2ccccc2-c2ccccc2F)CC1 | / | / | -17%[172 µM] | ?
Cc1c(-c2ccc(F)cc2)[nH]c2ccc(CNC(=O)c3n[nH]c4c3CCCC4)cc12 | 16µM* | 16µM* | ? | 32µM*
CC(C)S(=O)(=O)NCC1CN(CC2CC2)CC12CCCCC2 (stereo not given) | / | / | -9% | -30%
COCCOC1CCN(C(=O)c2cccc3[nH]ccc23)CC1 | 0% | i | 16% | i
O=C1NCc2ccccc2CC12CCCN2Cc1cc(F)ccc1F (stereo not given) | / | / | 35µM* | ?
COc1ccc2nc([C@H]3CCN(Cc4ccncc4)C3)[nH]c2c1 | 1%[70.6 µM] | i | -31%[172 µM] | -15%[138 µM]
O=C(NCc1cccnc1)C1CCN(C(=O)c2ncn3c2COC(c2ccc(F)cc2)C3)CC1 (stereo not given) | -2% | ? | -4% | i
CCOc1ccc(-c2cc3c(=O)n(CCNC(=O)c4ccccc4OC)ccn3n2)cc1 | -24% | 16µM* | ? | i
SMILES | NPR1 antag | FLuc inh | HEK293 tox | NIH3T3 tox
F[C@@H]1CN(C2CCOCC2)C[C@@H]1OCc1nc2ccccc2o1 | -8%[70.6 µM] | i | -24%[172 µM] | -14%[138 µM]
Cc1nc(CN2CC3(CCN(C)C3)c3cc(C(=O)NCC4CC4)ccc32)cs1 (stereo not given) | 1%[70.6 µM] | i | -37%[172 µM] | ?
CCCCCNC(=O)c1cc(-c2ccc(F)cc2)nc2c1cnn2C | / | / | ? | -26%
c1ccc(-c2ccnc(NCC3OCCc4ccccc43)n2)nc1 (stereo not given) | -11% | 45µM* | 40µM* | ?
COc1ccc(CCNC(=O)c2nc3sccn3c2-c2ccc(C(F)(F)F)cc2)cc1 | / | / | -20% | ?
CN(C)CCCOCC1(C)COc2ccc(C(=O)Nc3cccc(Cl)c3)cc2N1 (stereo not given) | -7%[70.6 µM] | i | 35µM* | ?
FC(F)(F)c1ccccc1-c1cc(-c2cccnc2)c2cncn2c1 | -4%[70.6 µM] | i | 63µM* | 45µM*
CCN1CCN(C(=O)c2ccc3nc(-c4ccncc4)oc3c2)CC1 | / | / | -18%[172 µM] | -10%[138 µM]
CCOC(=O)[C@@H]1CN(C(=O)C2CC2)[C@H]2c3cccc(F)c3O[C@@H]12 | / | / | ? | -19%
COc1ccc(-c2nnc(C[C@@H]3C[C@@H](C(C)C)[C@H](CNCc4ccncc4)C=C3C)o2)cc1 | ? | i | 25µM* | ?
COc1ccc(CNC(=O)C2CCCCN2Cc2ccc(-c3ccccc3OC)cc2)cc1OC (stereo not given) | / | / | 32µM* | ?
CCC(CC)c1cc([C@H]2CN3CC[C@H]2C[C@@H]3CNC(=O)c2cc(OC)c(OC)c(OC)c2)nc(-c2ccncc2)n1 | ? | i | 28µM* | 20µM*
Cc1ccc(C(=O)NC2CCN(Cc3ccc(-c4ccsc4)cc3)C2)cc1 (stereo not given) | / | / | -15% | -14%
Cc1ccc(-c2cc3c(=O)n(CCNC(=O)c4cc(Cl)ccc4F)ccn3n2)c(C)c1 | -25% | ? | ? | -2%
COCCCn1c(C)cc(C(=O)NCCc2noc(-c3ccccc3)n2)c1C | -3% | i | 40µM* | ?
COc1cccc(-c2ccc(C(=O)N3CCC(NC(=O)c4ccc(C(F)(F)F)cc4)CC3)cc2)c1 | / | / | ? | -11%
O=C(O)CCC(=O)N1Cc2ccccc2CC2(CCCCN2CCc2ccccc2)C1 (stereo not given) | / | / | i | i
CCCN1CCCC2(CCN(c3cc(C)c4cccc(OC)c4n3)C2)C1=O (stereo not given) | -2% | i | ? | -17%
c1ccc(-c2ccccc2Nc2cnc3ccc(-n4ccnc4)nn23)cc1 | ? | i | 32µM* | 25µM*
COc1ccccc1Nc1ccnc(N2CCC(N[S+](=O)([O-])c3ccc(C)cc3)CC2)n1 | / | / | 32µM* | ?
Cc1cccc(-c2ncc(CN(CCN3CCOCC3)Cc3ccco3)cn2)c1 | 5% | i | ? | -23%
CN(C)c1cccc(C(=O)NC2CCN(c3cc(-c4cccs4)[nH]n3)C2)c1 (stereo not given) | -21% | 32µM* | ? | ?
COc1ccc(CCNC(=O)c2cc(-c3ccccc3F)nc3c2cnn3C)cc1 | / | / | 35µM* | ?
COC1CN(C(=O)OCc2ccccc2)CCC(=O)N(C)c2ccccc21 (stereo not given) | / | / | ? | -28%[46.1 µM]
